Reference: PubChem BioAssay (NCI)
Compounds without any hit were thinned out: in the full panel of roughly 79,000, 15% have a hit. A number with no mark means an inactive call. The source made the active and inactive calls. Cut-off read from the data, not from the text of the source: active = growth inhibition above about 70%; inactive = the rest.

Legend:
[1] = NCI Yeast Anticancer Drug Screen. Data for the rad50 strain (AID 155);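 note: 0% = growth of vehicle-only cultures of the same strain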; details: S. cerevisiae rad50 strain growth inhibition, stronger effect = higher value
Summary of the method: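 Genetically altered yeast (DNA repair pathway); compound treatment; growth inhibition vs vehicle ctrl.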

[2] = NCI Yeast Anticancer Drug Screen. Data for the mec2-1 strain (AID 157); details: S. cerevisiae mec2-1 strain, stronger effect = higher value
Summary of the method: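 Vehicle-treated cultures served as reference for growth inhibition of compound-exposed mec2-1 yeast.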

[3] = NCI Yeast Anticancer Drug Screen. Data for the sgs1 mgt1 strain (AID 161);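 note: 0% = growth of cultures given vehicle only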; details: S. cerevisiae sgs1 mgt1 strain, stronger effect = higher value
Summary of the method: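 Test agents were incubated with a DNA-repair-mutant yeast strain. Growth was then read and compared against vehicle-treated controls.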

[4] = NCI Yeast Anticancer Drug Screen. Data for the cln2 rad14 strain (AID 165);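 note: 0% = growth equal to vehicle treated cultures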; details: S. cerevisiae cln2 rad14 strain, stronger effect = higher value
Summary of the method: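 Each compound was tested on cln2 rad14 yeast. Inhibition of growth was calculated against vehicle-exposed controls.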

[5] = NCI Yeast Anticancer Drug Screen. Data for the bub3 strain (AID 167); details: S. cerevisiae bub3 mutant strain, stronger effect = higher value
Summary of the method: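 Yeast carrying a defined mutation is treated with each compound, and growth is compared with that of vehicle-exposed cells to give inhibition.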

[6] = NCI Yeast Anticancer Drug Screen. Data for the mlh1 rad18 strain (AID 175); details: S. cerevisiae mlh1 rad18 strain growth inhibition, stronger effect = higher value
Summary of the method: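 Vehicle-treated cultures served as the reference for growth inhibition in a yeast strain carrying DNA damage repair alterations exposed to each compound.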

[7] = at 5.0 µM (retest, dose inferred, filed as 0.5)
[8] = at 50.0 µM (retest, dose inferred, filed as 5.0)

| SMILES | growth inhibition [1, 7] | growth inhibition [1, 8] | growth inhibition ([1]; at 50.0 µM) | growth inhibition [2, 7] | growth inhibition [2, 8] | growth inhibition ([2]; at 50.0 µM) | growth inhibition [3, 7] | growth inhibition [3, 8] | growth inhibition ([3]; at 50.0 µM) | growth inhibition [4, 7] [%] | growth inhibition [4, 8] | growth inhibition ([4]; at 50.0 µM) | growth inhibition [5, 7] | growth inhibition [5, 8] | growth inhibition ([5]; at 50.0 µM) | growth inhibition [6, 7] | growth inhibition [6, 8] | growth inhibition ([6]; at 50.0 µM) |
| --- | --- | --- | --- | --- | --- | --- | --- | --- | --- | --- | --- | --- | --- | --- | --- | --- | --- | --- |
| Cc1ccc(NC(=S)SCc2ccc3c(c2)OCO3)cc1Cl | 19% | 96% (active) | 98.9% (active) | 15% | 99% (active) | 99.5% (active) | 16% | 98% (active) | 99% (active) | -7 | 97% (active) | 98.8% (active) | 15% | 99% (active) | 99.2% (active) | 39% | 97% (active) | 99.2% (active) |
| CCCCCCCCCCCCCCCCCC[N+](C)(C)Cc1ccc(C[N+](C)(C)CCCCCCCCCCCCCCCCCC)cc1 | -5% | 22% | 1.5% | -3% | 7% | 35.3% | 5% | 51% | 71.3% (active) | -2 | -9% | 44.9% | -4% | 11% | 5.05% | -3% | 26% | 8.2% |
| CCOC(=O)C1=C(C)NC(=O)NC1c1coc2cc(C)cc(C)c2c1=O (stereo not given) | -1% | 10% | 12.4% | -2% | 15% | -5% | 3% | 14% | -2.5% | 20 | 5% | 52.2% | 14% | -4% | -15.8% | 0% | 1% | -7.1% |
| COc1ccc2c(c1)S(=O)(=O)C(c1ccccc1)=CC2=O | 81% (active) | 99% (active) | 99.5% (active) | 87% (active) | 99% (active) | 99.5% (active) | 91% (active) | 99% (active) | 99.2% (active) | 66 | 99% (active) | 97.5% (active) | 87% (active) | 98% (active) | 99.5% (active) | 95% (active) | 98% (active) | 99% (active) |
| COc1ccc(C2C(C#N)(C#N)C2(C#N)C#N)cc1 | 16% | 98% (active) | 63.5% | 19% | 99% (active) | 96.5% (active) | 21% | 98% (active) | 98.3% (active) | 2 | 99% (active) | 88% (active) | 6% | 98% (active) | 94.8% (active) | 22% | 99% (active) | 92.7% (active) |
| NC(=S)N/N=C1\NC(=O)/C(=C/c2ccc3c(c2)OCO3)S1 | 16% | 12% | -45.6% | 15% | 20% | -40.6% | 13% | 13% | -13.3% | 16 | 11% | -13.9% | 9% | 31% | 0.7% | 14% | 18% | -14% |
| CCCOC(=O)COc1ccccc1C(=O)OCCC | 5% | 10% | -1.2% | 2% | 7% | -15.5% | 0% | 11% | 6% | 13 | 15% | 14.9% | 10% | 44% | 23.2% | 0% | 13% | -11.4% |
| O=P(O)(CN1CCN(CP(=O)(O)c2ccccc2)CCN(CP(=O)(O)c2ccccc2)CC1)c1ccccc1 | 17% | 65% | 86.7% (active) | 4% | 61% | 81.8% (active) | 11% | 51% | 85% (active) | 12 | 58% | 60% | 30% | 72% (active) | 88.3% (active) | 22% | 53% | 80.3% (active) |
| C1=C(c2ccccc2)C(c2ccccc2)C(c2ccccc2)C/C1=N/OCCN1CCCC1 (stereo not given) | 30% | 99% (active) | 99% (active) | 55% | 99% (active) | 99.6% (active) | 17% | 100% (active) | 99.6% (active) | -9 | 98% (active) | 55.1% | 39% | 99% (active) | 99.2% (active) | 78% (active) | 99% (active) | 97.7% (active) |
| COC12C(COC(N)=O)C3=C(C(=O)C(C)=C(N)C3=O)N1CC1C2N1C(=O)c1ccc(Cl)c(Cl)c1 (stereo not given) | 32% | 93% (active) | 82.2% (active) | 29% | 96% (active) | 85.3% (active) | 12% | 95% (active) | 89.2% (active) | 11 | 94% (active) | 80.5% (active) | 22% | 95% (active) | 83.8% (active) | 37% | 95% (active) | 88% (active) |
